About 7,900 targets were measured; listed, in parts, are those with a hit and a random draw of the rest. About 0.6% of all pairs of compound and target were hits.
What was measured:
Experiment in all cases: log2 fold change, soluble protein after heating vs DMSO (PISA); higher = thermal stabilisation; K562 cells, 10 uM, 30 min; active = over 0.2 and 3.5 SD of the protein, either way, in both replicates (recomputed)
[1] = compound: CS(=O)(=O)c1ccc(-c2cnc(N)c(C(=O)Nc3ccccc3)n2)cc1
In short: (§1)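 K562 cells at 2×10^6 cells/mL were given 10 μM compound for 30 min. Aliquots then went through 3 min of heating across 48°C-58°C, were pooled, and were extracted in PBS with 0.5% NP-40 at 4°C, and the supernatant after 21,000xg for 90 min was quantified by TMTpro 16plex LC-MS/MS with channel sums equalised. Thermal stability relative to control samples, from duplicates, is given as log2 fold change.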

[2] = compound: C[C@@H](Oc1cc(-c2cnn(C3CCNCC3)c2)cnc1N)c1c(Cl)ccc(F)c1Cl [crizotinib]
In short: as §1

[3] = compound: C[C@@H]1COCCN1C2=NC(=NC(=C2)C3(CC3)S(=O)(=O)C)C4=C5C=CNC5=CC=C4
In short: as §1

[4] = compound: C[C@H](C1=CC=C(C=C1)C(=O)NC2=C3C=CNC3=NC=C2)N
In short: as §1

[5] = compound: C[C@H](Nc1ncnc2nc[nH]c12)c1cc2cccc(Cl)c2c(=O)n1-c1ccccc1 [duvelisib]
In short: as §1

[6] = compound: Cc1cc(Nc2cc(CN3CCOCC3)c3nc(C)c(Cc4ccc(Cl)cc4F)n3n2)n[nH]1 [gandotinib]
In short: as §1

[7] = compound: Cc1cc(Nc2cc(N3CCN(C)CC3)nc(Sc3ccc(NC(=O)C4CC4)cc3)n2)n[nH]1 [tozasertib]
In short: as §1

[8] = compound: Cc1cc(SCc2sc(-c3ccc(C(F)(F)F)cc3)nc2C)ccc1OCC(=O)O
In short: as §1

[9] = compound: Cc1ccc(-n2nc(C(C)(C)C)cc2NC(=O)Nc2ccc(OCCN3CCOCC3)c3ccccc23)cc1 [doramapimod]
In short: as §1

[10] = compound: Cc1ccc(C(=O)N(CCCN)[C@@H](c2nc3cc(Cl)ccc3c(=O)n2Cc2ccccc2)C(C)C)cc1 [ispinesib]
In short: as §1

Measured: log2 fold change

UBAP1 isoform 4 (UniProt Q9NZ09)
Sequence of UniProt Q9NZ09 (Q9NZ09 whole entry, looked up): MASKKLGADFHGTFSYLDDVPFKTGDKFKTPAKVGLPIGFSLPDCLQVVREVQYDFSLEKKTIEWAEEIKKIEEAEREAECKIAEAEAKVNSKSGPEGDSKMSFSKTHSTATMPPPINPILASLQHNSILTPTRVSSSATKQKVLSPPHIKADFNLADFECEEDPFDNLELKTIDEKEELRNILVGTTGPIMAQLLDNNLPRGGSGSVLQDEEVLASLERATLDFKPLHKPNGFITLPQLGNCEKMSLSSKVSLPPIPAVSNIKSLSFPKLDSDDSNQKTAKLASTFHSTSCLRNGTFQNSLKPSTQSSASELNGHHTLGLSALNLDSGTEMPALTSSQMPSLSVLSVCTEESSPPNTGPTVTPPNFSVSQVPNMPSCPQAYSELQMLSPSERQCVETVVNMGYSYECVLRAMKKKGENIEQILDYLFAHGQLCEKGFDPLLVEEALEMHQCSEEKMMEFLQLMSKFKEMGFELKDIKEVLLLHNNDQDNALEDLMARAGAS
inactive: [1] -0.003 | [2] -0.008 | [3] 0.07 | [4] 0.023 | [5] 0.052 | [6] 0.009 | [7] 0.399 | [8] 0.082 | [9] 0.044 | [10] -0.046

WRB (UniProt O00258)
Sequence of UniProt O00258 (O00258 whole entry, looked up): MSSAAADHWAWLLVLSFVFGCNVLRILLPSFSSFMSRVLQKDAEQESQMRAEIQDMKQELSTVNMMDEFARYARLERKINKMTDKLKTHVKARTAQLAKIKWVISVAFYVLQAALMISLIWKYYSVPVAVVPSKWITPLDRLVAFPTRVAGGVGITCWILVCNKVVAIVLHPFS
inactive: [1] -0.031 | [2] 0.057 | [3] 0.036 | [4] -0.028 | [5] -0.094 | [6] -0.053 | [7] -0.016 | [8] 0.067 | [9] 0.015 | [10] 0.029

UQCR10 (UniProt Q9UDW1)
Sequence of UniProt Q9UDW1 (Q9UDW1 whole entry, looked up): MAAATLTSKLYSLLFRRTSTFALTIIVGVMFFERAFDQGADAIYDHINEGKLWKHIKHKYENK
inactive: [1] -0.036 | [2] 0.079 | [3] 0.071 | [4] -0.043 | [5] 0.089 | [7] 0.013 | [8] 0.013 | [9] -0.025 | [10] 0.095
active: [6] -0.403

TMEM120A (UniProt Q9BXJ8)
Sequence of UniProt Q9BXJ8 (Q9BXJ8 whole entry, looked up): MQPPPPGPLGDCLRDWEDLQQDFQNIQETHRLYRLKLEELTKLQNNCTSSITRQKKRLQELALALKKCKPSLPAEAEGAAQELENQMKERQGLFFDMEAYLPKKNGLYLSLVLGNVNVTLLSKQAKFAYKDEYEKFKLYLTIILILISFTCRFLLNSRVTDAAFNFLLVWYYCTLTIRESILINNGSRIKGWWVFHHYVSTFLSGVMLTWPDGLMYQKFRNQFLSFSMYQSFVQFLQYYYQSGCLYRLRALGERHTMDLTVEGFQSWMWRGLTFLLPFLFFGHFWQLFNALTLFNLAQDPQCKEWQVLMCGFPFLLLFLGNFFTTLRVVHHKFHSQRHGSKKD
inactive: [1] -0.137 | [2] 0.096 | [3] 0.175 | [4] -0.11 | [5] -0.009 | [6] -0.125 | [7] -0.01 | [8] -0.055 | [9] -0.077 | [10] 0.033

UBE2E3 (UniProt Q969T4)
Sequence of UniProt Q969T4 (Q969T4 whole entry, looked up): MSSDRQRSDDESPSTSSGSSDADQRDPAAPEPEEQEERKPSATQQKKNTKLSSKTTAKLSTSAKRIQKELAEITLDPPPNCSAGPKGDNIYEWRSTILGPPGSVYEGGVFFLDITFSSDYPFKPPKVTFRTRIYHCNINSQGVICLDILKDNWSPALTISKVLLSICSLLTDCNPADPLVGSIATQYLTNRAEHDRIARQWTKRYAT
inactive: [1] 0.008 | [2] 0 | [3] 0.219 | [4] 0.008 | [5] 0.025 | [6] -0.052 | [7] 0.061 | [8] 0.034 | [9] 0.03 | [10] -0.005

VAMP7 (UniProt P51809)
Sequence of UniProt P51809 (P51809 whole entry, looked up): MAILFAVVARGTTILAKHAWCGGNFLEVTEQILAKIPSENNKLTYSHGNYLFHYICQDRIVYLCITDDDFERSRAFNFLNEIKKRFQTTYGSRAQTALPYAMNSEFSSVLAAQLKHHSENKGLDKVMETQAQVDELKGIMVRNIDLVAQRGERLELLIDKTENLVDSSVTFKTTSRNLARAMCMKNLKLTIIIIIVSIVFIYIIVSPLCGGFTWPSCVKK
inactive: [1] 0.021 | [3] 0.005 | [4] -0.046 | [5] -0.005 | [6] -0.026 | [7] 0.005 | [8] -0.011 | [9] -0.007
active: [2] -0.299 | [10] -0.275

TSG101 (UniProt Q99816)
Sequence of UniProt Q99816 (Q99816 whole entry, looked up): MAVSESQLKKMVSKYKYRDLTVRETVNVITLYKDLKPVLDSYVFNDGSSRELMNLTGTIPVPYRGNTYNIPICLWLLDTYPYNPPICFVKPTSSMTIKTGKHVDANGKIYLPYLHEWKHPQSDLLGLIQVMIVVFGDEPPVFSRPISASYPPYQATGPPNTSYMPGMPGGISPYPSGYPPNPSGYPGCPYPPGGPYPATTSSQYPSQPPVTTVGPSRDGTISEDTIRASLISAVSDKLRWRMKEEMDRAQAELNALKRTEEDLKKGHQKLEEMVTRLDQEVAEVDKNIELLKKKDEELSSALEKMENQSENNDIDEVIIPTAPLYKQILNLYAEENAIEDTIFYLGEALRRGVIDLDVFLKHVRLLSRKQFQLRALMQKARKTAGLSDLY
inactive: [1] 0.035 | [2] -0.094 | [3] 0.082 | [4] -0.054 | [5] 0.019 | [6] -0.024 | [7] 0.032 | [8] 0.018 | [9] 0.009 | [10] -0.037

TNFAIP8 isoform 4 (UniProt O95379)
Sequence of UniProt O95379 (O95379 whole entry, looked up): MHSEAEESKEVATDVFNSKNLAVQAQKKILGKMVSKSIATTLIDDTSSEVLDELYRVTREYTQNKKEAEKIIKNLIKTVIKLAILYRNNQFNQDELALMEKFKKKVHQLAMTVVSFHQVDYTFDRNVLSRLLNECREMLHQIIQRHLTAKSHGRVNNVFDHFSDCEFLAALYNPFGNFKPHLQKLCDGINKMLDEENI
inactive: [1] 0.005 | [2] 0 | [3] 0.122 | [4] -0.099 | [5] 0.019 | [6] -0.073 | [7] -0.076 | [8] -0.046 | [9] -0.016 | [10] -0.046

VPS37A (UniProt Q8NEZ2)
Sequence of UniProt Q8NEZ2 (Q8NEZ2 whole entry, looked up): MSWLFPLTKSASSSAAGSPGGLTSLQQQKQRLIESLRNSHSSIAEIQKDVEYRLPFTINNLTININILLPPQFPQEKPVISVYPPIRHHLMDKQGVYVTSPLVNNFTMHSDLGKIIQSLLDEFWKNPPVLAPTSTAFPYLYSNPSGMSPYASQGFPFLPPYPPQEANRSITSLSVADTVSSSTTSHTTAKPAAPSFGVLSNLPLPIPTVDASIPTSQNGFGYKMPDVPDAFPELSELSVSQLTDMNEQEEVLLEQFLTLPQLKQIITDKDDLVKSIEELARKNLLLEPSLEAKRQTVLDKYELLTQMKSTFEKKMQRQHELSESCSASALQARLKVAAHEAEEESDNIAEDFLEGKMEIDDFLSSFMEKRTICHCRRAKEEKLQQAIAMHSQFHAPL
inactive: [1] 0.035 | [2] -0.146 | [3] 0.092 | [4] -0.084 | [5] 0.044 | [6] -0.292 | [7] 0.057 | [8] 0.206 | [9] -0.017 | [10] 0

TRMT10A (UniProt Q8TBZ6)
Sequence of UniProt Q8TBZ6 (Q8TBZ6 whole entry, looked up): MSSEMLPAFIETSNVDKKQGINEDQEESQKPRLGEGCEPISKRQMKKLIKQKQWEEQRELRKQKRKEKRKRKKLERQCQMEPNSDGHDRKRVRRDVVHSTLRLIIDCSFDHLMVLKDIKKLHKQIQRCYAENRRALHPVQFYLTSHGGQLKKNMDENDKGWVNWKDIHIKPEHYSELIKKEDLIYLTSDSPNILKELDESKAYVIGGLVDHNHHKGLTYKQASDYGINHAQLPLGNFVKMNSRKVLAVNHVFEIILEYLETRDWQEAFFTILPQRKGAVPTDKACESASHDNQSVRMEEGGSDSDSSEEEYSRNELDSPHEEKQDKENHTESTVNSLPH
inactive: [1] 0.012 | [2] 0.01 | [3] 0.093 | [4] -0.072 | [5] 0.053 | [6] 0 | [7] -0.031 | [8] 0.016 | [9] -0.023 | [10] 0.028

UBAP2L isoform 1 (UniProt Q14157)
inactive: [1] -0.034 | [2] 0.077 | [3] 0.009 | [4] -0.008 | [5] 0.022 | [6] -0.007 | [7] -0.062 | [8] -0.056 | [9] 0.034 | [10] -0.026

VPS18 (UniProt Q9P253)
Sequence of UniProt Q9P253 (Q9P253 whole entry, looked up): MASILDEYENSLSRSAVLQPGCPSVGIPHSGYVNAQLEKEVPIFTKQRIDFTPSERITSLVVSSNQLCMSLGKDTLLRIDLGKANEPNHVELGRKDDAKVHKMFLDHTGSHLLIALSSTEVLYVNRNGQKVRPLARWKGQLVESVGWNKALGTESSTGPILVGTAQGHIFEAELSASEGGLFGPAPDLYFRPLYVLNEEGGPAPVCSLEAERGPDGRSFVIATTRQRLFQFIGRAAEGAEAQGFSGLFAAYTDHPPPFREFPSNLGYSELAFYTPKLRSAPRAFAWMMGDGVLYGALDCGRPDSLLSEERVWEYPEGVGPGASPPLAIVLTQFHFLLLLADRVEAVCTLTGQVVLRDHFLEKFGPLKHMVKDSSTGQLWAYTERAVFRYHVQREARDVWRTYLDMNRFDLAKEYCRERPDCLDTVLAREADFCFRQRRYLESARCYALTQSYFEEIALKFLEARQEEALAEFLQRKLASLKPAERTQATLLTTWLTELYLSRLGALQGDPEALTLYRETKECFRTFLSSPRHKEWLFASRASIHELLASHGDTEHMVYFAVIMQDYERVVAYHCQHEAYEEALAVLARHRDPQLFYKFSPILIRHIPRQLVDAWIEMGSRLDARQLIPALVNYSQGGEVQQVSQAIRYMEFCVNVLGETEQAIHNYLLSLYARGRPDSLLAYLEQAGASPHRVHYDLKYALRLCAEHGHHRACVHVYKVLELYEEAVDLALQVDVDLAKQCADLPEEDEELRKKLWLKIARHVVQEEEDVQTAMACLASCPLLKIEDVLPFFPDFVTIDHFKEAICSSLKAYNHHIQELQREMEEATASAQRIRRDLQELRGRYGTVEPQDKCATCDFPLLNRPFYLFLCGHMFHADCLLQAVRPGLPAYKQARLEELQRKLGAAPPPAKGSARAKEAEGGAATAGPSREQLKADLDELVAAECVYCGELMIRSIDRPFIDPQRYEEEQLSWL
inactive: [1] -0.008 | [2] -0.21 | [3] -0.013 | [4] 0.05 | [5] -0.035 | [6] -0.041 | [7] 0.009 | [8] 0.063 | [9] -0.014 | [10] -0.203

UFD1 isoform 1 (UniProt Q92890)
Sequence of UniProt Q92890 (Q92890 whole entry, looked up): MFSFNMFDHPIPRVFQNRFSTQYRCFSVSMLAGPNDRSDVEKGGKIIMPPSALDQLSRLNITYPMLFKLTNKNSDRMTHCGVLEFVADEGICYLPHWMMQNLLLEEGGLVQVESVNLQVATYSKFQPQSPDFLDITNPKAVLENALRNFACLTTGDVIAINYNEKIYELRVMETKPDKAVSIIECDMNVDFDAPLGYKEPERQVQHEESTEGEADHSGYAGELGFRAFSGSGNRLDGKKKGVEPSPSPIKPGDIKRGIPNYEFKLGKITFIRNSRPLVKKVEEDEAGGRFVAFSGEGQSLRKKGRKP
inactive: [1] -0.029 | [2] 0.004 | [3] -0.032 | [4] -0.022 | [5] 0.043 | [6] -0.099 | [7] -0.027 | [8] -0.04 | [9] 0.007 | [10] 0.036

TUT4 (UniProt Q5TAX3)
inactive: [1] 0.069 | [2] 0.075 | [3] -0.286 | [4] 0.095 | [5] 0.166 | [6] 0.024 | [7] 0.044 | [8] 0.195 | [9] -0.003 | [10] -0.124

TRIP10 (UniProt Q15642)
Sequence of UniProt Q15642 (Q15642 whole entry, looked up): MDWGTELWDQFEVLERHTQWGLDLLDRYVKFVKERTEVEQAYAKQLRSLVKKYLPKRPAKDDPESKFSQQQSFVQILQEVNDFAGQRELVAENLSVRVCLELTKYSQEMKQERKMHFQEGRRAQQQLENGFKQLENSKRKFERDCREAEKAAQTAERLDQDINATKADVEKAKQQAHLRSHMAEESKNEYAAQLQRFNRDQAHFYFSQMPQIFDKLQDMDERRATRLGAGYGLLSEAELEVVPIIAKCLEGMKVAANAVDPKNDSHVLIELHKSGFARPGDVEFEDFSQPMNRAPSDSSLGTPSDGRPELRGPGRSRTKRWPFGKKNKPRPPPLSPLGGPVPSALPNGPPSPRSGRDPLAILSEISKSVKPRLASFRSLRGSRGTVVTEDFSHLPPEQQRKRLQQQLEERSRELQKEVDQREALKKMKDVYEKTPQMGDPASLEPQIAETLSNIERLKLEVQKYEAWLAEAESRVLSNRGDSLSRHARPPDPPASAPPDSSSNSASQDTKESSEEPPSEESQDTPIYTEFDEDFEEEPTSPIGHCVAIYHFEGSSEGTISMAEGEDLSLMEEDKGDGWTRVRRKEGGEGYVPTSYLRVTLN
inactive: [1] 0.08 | [2] -0.009 | [3] -0.085 | [4] -0.026 | [5] 0.005 | [6] 0.044 | [7] -0.003 | [8] 0.038 | [9] -0.036 | [10] -0.021

TMEM9 (UniProt Q9P0T7)
inactive: [1] -0.026 | [2] -0.026 | [3] 0.029 | [4] -0.197 | [5] -0.012 | [6] -0.026 | [7] -0.049 | [8] 0.014 | [9] 0.048 | [10] -0.093

From the supplement of paper PMC10849652
